Laboratory results published in ChEMBL document CHEMBL1201862, “PubChem BioAssay data set” (2004).
In all, about 400,000 compounds went through this assay and about 2,100 (0.53%) were called active. Inconclusive results (about 14%) are left out. No rule for the calls is given here. Shown is part of a subset that was picked to be rich in actives.

The molecules below were run against Ataxin-2 (Homo sapiens) (UniProt Q99700) (assay: qHTS for Inhibitors of ATXN expression.).
Ataxin-2 (Homo sapiens), sequence (Q99700 whole entry): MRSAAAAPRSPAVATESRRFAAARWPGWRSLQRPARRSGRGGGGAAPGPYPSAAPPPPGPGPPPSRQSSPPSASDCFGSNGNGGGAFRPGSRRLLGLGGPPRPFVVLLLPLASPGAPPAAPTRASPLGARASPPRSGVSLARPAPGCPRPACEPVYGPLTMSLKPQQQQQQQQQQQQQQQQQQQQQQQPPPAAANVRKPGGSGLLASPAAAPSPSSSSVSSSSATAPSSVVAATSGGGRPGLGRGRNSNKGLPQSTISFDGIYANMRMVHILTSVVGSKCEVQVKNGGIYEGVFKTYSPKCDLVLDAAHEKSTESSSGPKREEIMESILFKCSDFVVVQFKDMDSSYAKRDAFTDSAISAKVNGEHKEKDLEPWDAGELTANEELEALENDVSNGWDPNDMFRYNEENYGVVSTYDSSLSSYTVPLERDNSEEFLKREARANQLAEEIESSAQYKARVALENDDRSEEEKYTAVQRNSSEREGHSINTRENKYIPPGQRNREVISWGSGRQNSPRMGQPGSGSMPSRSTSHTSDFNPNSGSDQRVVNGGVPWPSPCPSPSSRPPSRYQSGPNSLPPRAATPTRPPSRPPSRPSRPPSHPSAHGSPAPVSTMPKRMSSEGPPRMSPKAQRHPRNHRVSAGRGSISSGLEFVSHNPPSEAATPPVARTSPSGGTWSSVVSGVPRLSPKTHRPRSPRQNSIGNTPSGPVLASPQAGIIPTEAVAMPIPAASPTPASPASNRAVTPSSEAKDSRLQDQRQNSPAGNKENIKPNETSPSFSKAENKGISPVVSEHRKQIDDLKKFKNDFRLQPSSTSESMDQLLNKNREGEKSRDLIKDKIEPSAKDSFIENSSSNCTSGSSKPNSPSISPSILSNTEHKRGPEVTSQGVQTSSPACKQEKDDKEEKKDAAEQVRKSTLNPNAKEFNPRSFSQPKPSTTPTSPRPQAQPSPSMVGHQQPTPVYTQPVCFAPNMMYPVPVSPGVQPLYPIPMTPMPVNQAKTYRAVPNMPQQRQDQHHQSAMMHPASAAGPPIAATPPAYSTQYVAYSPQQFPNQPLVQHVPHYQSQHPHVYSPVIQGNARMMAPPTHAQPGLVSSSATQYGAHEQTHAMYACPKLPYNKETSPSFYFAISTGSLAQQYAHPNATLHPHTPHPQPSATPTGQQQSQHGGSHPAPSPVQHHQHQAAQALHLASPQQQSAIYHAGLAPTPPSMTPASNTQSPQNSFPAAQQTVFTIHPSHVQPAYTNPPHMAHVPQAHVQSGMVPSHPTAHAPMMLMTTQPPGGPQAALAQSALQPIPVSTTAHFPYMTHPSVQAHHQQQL
Assay type: functional
With `COCCN1C=C(C(=O)OC)C(c2ccccc2Cl)C(C(=O)OC)=C1` the Potency was “inactive”. With `Cc1cccc(C)c1OCC(O)CN1CCC(CN2C(=O)c3cccc4cccc(c34)C2=O)CC1` (stereo not given) the Potency was 25.1 µM (active). In the case of `CCn1cc(C(=O)OC)c(=O)c2cc(S(=O)(=O)N(C)C3CCCCC3)ccc21`, the Potency is reported as “inactive”. For `CCCC(=O)NCn1nnc(-c2ccc(Cl)cc2)n1`, the Potency was “inactive”. In the case of `COc1cc2c(cc1NC(=O)COC(=O)/C=C/c1ccccc1)oc1ccccc12`, the Potency is reported as 17.8 µM (active). `Cc1ccc(NC(=O)CSCC(=O)OCc2cc(=O)oc3cc(O)ccc23)c(C)c1` was tested, and the Potency was “inactive”. `Nc1nc(CCl)nc(Nc2ccccc2)n1` was tested, and the Potency was 28.2 µM (active). With `CC(C)CC(N)c1csc(NC(=O)c2cc(C(C)(C)C)nn2Cc2ccccc2)n1` (stereo not given) the Potency was 31.6 µM (active). In the case of `CN1CCN(c2ccc(S(=O)(=O)N3CCCCC3)cc2NC(=O)c2cccc([N+](=O)[O-])c2)CC1`, the Potency is reported as “inactive”. With `CCCCc1ccc(NC(=O)CSc2nc(=O)n(CCN(CC)CC)c3c2CCCC3)cc1` the Potency was 39.8 µM (active). For `COc1ccc(C(=O)/C=C/C(=O)N(CC(=O)NC2CCCCC2)Cc2ccc(F)cc2)c(O)c1`, the Potency was 28.2 µM (active). For `CC(=O)/C(=N\Nc1ccccc1)Oc1ccc(Br)cc1`, the Potency was “inactive”. In the case of `O=C(N/N=C/c1cc([N+](=O)[O-])ccc1O)c1ccc2c(c1)OCCO2`, the Potency is reported as 50.1 µM (active). For `O=C(Cn1ncc(Cl)c(Cl)c1=O)N1CCN(S(=O)(=O)c2ccc3ccccc3c2)CC1`, the Potency was 35.5 µM (active). In the case of `CCCOc1ccc(CN(CCC#N)C(=S)NC(=O)c2ccccc2)cc1`, the Potency is reported as 39.8 µM (active). `CCCn1c(=N)c(C(=O)NCc2ccco2)cc2c(=O)n3cc(C)ccc3nc21` was tested, and the Potency was “inactive”. For `O=S(=O)(NN=C(NS(=O)(=O)c1ccccc1)c1ccccc1)c1ccccc1`, the Potency was “inactive”. `CCC(=O)Nc1cccc(C2=NN(c3ccccc3)C(c3ccc(OC)cc3)C2)c1` (stereo not given) was tested, and the Potency was “inactive”. With `C[C@@H](C[C@@H](O)[C@H](O)C(C)(C)O)[C@@H]1CC[C@]2(C)C3=CC[C@H]4C(C)(C)C(=O)CC[C@]4(C)[C@H]3CC[C@@]12C` the Potency was 39.8 µM (active). `COc1ccc(-n2c(N)c(C(=O)NCc3ccco3)c3nc4ccccc4nc32)cc1OC` was tested, and the Potency was “inactive”. With `c1ccc(CNc2nc(NCc3ccccc3)c3ccccc3n2)cc1` the Potency was 39.8 µM (active). `COc1ccccc1C(=O)NCCC(=O)N1CCN(S(=O)(=O)c2cccc(Cl)c2)CC1` was tested, and the Potency was “inactive”. `COc1ccc(Cl)cc1C(=O)Nc1ccc2nc(Nc3cccc(Cl)c3)cc(C)c2c1` was tested, and the Potency was “inactive”. In the case of `Cc1ccc2nc(-c3ccco3)c(CC3CCCCC3)n2c1`, the Potency is reported as 22.4 µM (active). With `O=Cc1ccc(O)c2ncccc12` the Potency was “inactive”. With `O=C(Nc1ccc(S(=O)(=O)Nc2ccccn2)cc1)c1cccc(Cl)c1` the Potency was “inactive”. `FC(F)(F)c1cccc(NC(S)=NCc2ccc(Cl)cc2)c1` was tested, and the Potency was “inactive”. `CCOC(=O)c1nnn(-c2ccc([N+](=O)[O-])cc2)c1C` was tested, and the Potency was “inactive”. `O=C(CSc1cc(Cl)ccc1Cl)NC1CCCc2ccccc21` (stereo not given) was tested, and the Potency was “inactive”. `Cc1cc(=O)oc2cc(NS(=O)(=O)c3ccccc3)ccc12` was tested, and the Potency was “inactive”. `CCc1cccc(C)c1NC(=O)CNCc1ccccc1` was tested, and the Potency was “inactive”. `O=C(CCN1CCCC1Cc1ccccc1)c1ccc2c(c1)OCCO2` (stereo not given) was tested, and the Potency was 31.6 µM (active). With `COc1ccc(C2C=C(C)Nc3nc4ccccc4n32)cc1` (stereo not given) the Potency was “inactive”. `Cc1cc(-c2nc3cccnc3s2)ccc1NS(=O)(=O)c1ccc2c(c1)OCCO2` was tested, and the Potency was “inactive”. With `CCN(CC)S(=O)(=O)c1ccc(NC(=O)c2ccc3c(=O)n4c(nc3c2)CCCCC4)cc1` the Potency was 11.2 µM (active). In the case of `Cc1cc(=O)oc2c3c(ccc12)OCN(Cc1ccc(Cl)cc1)C3`, the Potency is reported as “inactive”. With `NCC12CC3CC(C1)CC(c1ccc(Cl)cc1)(C3)C2` the Potency was 44.7 µM (active). With `CCOc1cc(/C=C2/C(=N)N3C(=NC2=O)SN=C3S(=O)(=O)CC)ccc1OC(=O)c1ccco1` the Potency was “inactive”. `O=S(=O)(Nc1cccc(-c2nc3cccnc3s2)c1)c1ccc2c(c1)OCCO2` was tested, and the Potency was “inactive”. With `CC(C)(C)C(=O)/C(=C/c1ccncc1)n1cncn1` the Potency was 20 µM (active). For `CCc1c(C)c2cc(Cl)c(O)c(CN(C)C)c2oc1=O`, the Potency was “inactive”. `COc1ccc(CCNS(=O)(=O)c2ccc3c(c2)CCCC3)cc1OC` was tested, and the Potency was “inactive”. In the case of `COc1ccc(/C=C(\C)C(=O)c2c(C)cc(C)nc2O)cc1`, the Potency is reported as “inactive”. `C/C(=C\c1ccccc1)C(=O)c1c(C)cc(C)nc1O` was tested, and the Potency was “inactive”. With `COc1ccc(/C=N/NC(=O)c2cccc(C(F)(F)F)c2)cc1` the Potency was “inactive”. In the case of `CCCCNc1c(-c2ccc(SC3CCCCC3)cc2)nc2cnccn12`, the Potency is reported as “inactive”. With `O=C(Nc1ccccc1)c1ncoc1-c1ccc(Cl)cc1` the Potency was “inactive”. In the case of `COc1ccc2nc(NN=C3C(=O)CC(C)(C)CC3=O)sc2c1`, the Potency is reported as 33.6 µM (active). For `CCOc1ccccc1N(CC)C(=O)Cn1ncc2c(=O)oc3ccccc3c21`, the Potency was “inactive”. `CCOCCCn1c(=N)c(C(N)=S)cc2c(=O)n3cccc(C)c3nc21` was tested, and the Potency was “inactive”. With `Cc1ccc(S(=O)(=O)C(C#N)c2nc3ccccc3nc2N2CC(C)OC(C)C2)cc1C` (stereo not given) the Potency was “inactive”. In the case of `CCN1C=C(C(=O)OC)C(c2cccc(OC)c2OC)C(C(=O)OC)=C1`, the Potency is reported as “inactive”. For `O=C(CCl)N1CCCC1c1ccc2c(c1)OCCO2` (stereo not given), the Potency was 35.5 µM (active). With `CCOc1ccccc1N(C(C)=O)S(=O)(=O)c1ccc(Cl)cc1` the Potency was “inactive”. With `NNC(=O)c1oc2nc(-c3ccccc3)cc(-c3ccccc3)c2c1N` the Potency was “inactive”. With `Cc1ccc2nc3c(cc2c1)c(C)nn3-c1ccccc1` the Potency was “inactive”. With `Cc1cccc(Cn2c(CN3CCC(C(=O)NCc4cccnc4)CC3)cc3ccccc32)c1` the Potency was 22.4 µM (active). For `[N-]=[N+]=CC(=O)CNC(=O)[C@@H](Cc1ccccc1)N1C(=O)c2ccccc2C1=O`, the Potency was 20 µM (active). For `CCOc1cc(/C=N/NC(=O)c2ccc3c(c2)OCCO3)cc(Br)c1O`, the Potency was “inactive”. For `COc1ccc2c(c1)C(=NN)c1cc(OC)ccc1-2`, the Potency was 31.6 µM (active). In the case of `CN(C)S(=O)(=O)c1cccc(NC(=S)N/N=C/C2CC=CCC2)c1` (stereo not given), the Potency is reported as “inactive”. In the case of `Cc1nn(-c2ccccc2)nc1C(=O)NNC(=O)c1cccc2ccccc12`, the Potency is reported as “inactive”. `CC(NC(=O)c1ccc2ccccc2n1)c1ccc(S(N)(=O)=O)cc1` (stereo not given) was tested, and the Potency was “inactive”. `CC(NS(=O)(=O)c1ccc(Cl)c(Cl)c1)C(=O)OCC(=O)Nc1ccc2c(c1)OCO2` (stereo not given) was tested, and the Potency was “inactive”. In the case of `O=C1CC2C(=O)NCCN2C(NC(=O)c2ccc(Cl)cc2)=N1` (stereo not given), the Potency is reported as “inactive”. In the case of `CC=Cc1cc2c(c(=O)o1)C(=O)C(O)C(C)O2` (stereo not given), the Potency is reported as 29.9 µM (active). With `COc1ccc(C(=O)c2[nH]c(N)c(C(=O)NCCc3c[nH]c4ccccc34)c2-c2ccccc2Br)cc1` the Potency was 31.6 µM (active). With `CCN(CC)CCCN(Cc1cc2cc3c(cc2nc1O)OCO3)C(S)=Nc1ccc(OC)cc1` the Potency was “inactive”. For `COc1ccc(CCNC(=O)COC(=O)C2CC2C)cc1OC` (stereo not given), the Potency was “inactive”. For `Cc1ccc(/C=N/n2c(S)nnc2-c2ccccn2)o1`, the Potency was “inactive”. For `Cc1cccc(NC2=NC(=O)/C(=C/c3cccnc3)S2)c1`, the Potency was “inactive”. `O=C(COC(=O)CCSc1ccc(Cl)cc1)NCc1ccccc1` was tested, and the Potency was “inactive”. For `COCCN=C(S)NCCCNc1nc2cc3c(cc2cc1C#N)OCO3`, the Potency was “inactive”. In the case of `COc1ccc(C(CCN2CCCC(C)C2)c2c(OC)cc(OC)c3c(-c4ccccc4)cc(=O)oc23)cc1` (stereo not given), the Potency is reported as 31.6 µM (active). `O=C(c1cc2c(=O)n3ccccc3nc2s1)N1CCN(Cc2ccc3c(c2)OCO3)CC1` was tested, and the Potency was “inactive”. In the case of `Cc1ccc2nc(O)c(C3C(C#N)=C(N)Oc4c3ccc3cccnc43)cc2c1` (stereo not given), the Potency is reported as 22.4 µM (active). In the case of `CCCc1nc2ccc(C)cn2c1Cc1ccccc1OC`, the Potency is reported as 39.8 µM (active). In the case of `CS(=O)(=O)c1ncc(Cl)c(C(=O)N(Cc2ccc(Cl)cc2)Cc2ccco2)n1`, the Potency is reported as 6.31 µM (active). With `Cn1c(=O)[nH]c(=O)c2c1nc(N1CCCCCC1)n2Cc1cccc2ccccc12` the Potency was 44.7 µM (active). `Fc1cccc(/C=N/Nc2cc(N3CCOCC3)ncn2)c1` was tested, and the Potency was “inactive”. `CCCCN(CCCC)C(=O)C[n+]1cccc(/C=N/O)c1` was tested, and the Potency was “inactive”. For `C[C@H](O)[C@@H]1CN2CCc3c([nH]c4ccccc34)[C@@H]2C[C@@H]1N(C)C(=O)OCc1ccccc1`, the Potency was “inactive”. `N#CC1=C(c2ccccc2)/C(=C/c2ccccc2)OC1=O` was tested, and the Potency was 22.4 µM (active). With `CC(C)Cc1ccc(C(C)/C=C2/CCC(CN3CCCCC3)C2=O)cc1` (stereo not given) the Potency was 35.5 µM (active). With `O=C(CCl)N1CCN(S(=O)(=O)c2ccc3ccccc3c2)CC1` the Potency was 39.8 µM (active). `COc1ccccc1C1C=C(c2ccc(C(C)C)cc2)Nc2nnnn21` (stereo not given) was tested, and the Potency was “inactive”. With `Cc1ccc(-c2cc(-c3ccco3)c(C#N)c(O)n2)cc1` the Potency was “inactive”. With `Cc1ccc(-c2nc(C[S+]([O-])CC(=O)NCCN3CCCCCC3)c(C)o2)cc1` (stereo not given) the Potency was “inactive”. With `COc1ccccc1NC(=O)CSc1nnc(-c2ccoc2C)o1` the Potency was “inactive”. For `CC(C)=CCc1c(-c2ccc(O)cc2O)oc2cc3c(c(O)c2c1=O)C=CC(C)(C)O3`, the Potency was 39.8 µM (active).
